Out of some 69,000 compounds screened, about 50 (0.07%) showed an effect of 50% or more. The list comes from a sample in which strong results are over-represented; it also holds similar structures and randomly drawn compounds.

The target of the assay is Lysine--tRNA ligase (Plasmodium falciparum (isolate 3D7)) (UniProt Q8IDJ8). Kind of assay: Pf-KRS-1 (Lysyl-RNA Synthetase-1, KRS-1, cytosolic KRS) from Plasmodium falciparum. Inhibitor assay, 384 well plate, luminescence read. Format: functional. Further details: scale not given: in the data most compounds retested in dose-response had high values. To be noted: 30 µM.
Sequence of Lysine--tRNA ligase (Plasmodium falciparum (isolate 3D7)) (Q8IDJ8 1-583): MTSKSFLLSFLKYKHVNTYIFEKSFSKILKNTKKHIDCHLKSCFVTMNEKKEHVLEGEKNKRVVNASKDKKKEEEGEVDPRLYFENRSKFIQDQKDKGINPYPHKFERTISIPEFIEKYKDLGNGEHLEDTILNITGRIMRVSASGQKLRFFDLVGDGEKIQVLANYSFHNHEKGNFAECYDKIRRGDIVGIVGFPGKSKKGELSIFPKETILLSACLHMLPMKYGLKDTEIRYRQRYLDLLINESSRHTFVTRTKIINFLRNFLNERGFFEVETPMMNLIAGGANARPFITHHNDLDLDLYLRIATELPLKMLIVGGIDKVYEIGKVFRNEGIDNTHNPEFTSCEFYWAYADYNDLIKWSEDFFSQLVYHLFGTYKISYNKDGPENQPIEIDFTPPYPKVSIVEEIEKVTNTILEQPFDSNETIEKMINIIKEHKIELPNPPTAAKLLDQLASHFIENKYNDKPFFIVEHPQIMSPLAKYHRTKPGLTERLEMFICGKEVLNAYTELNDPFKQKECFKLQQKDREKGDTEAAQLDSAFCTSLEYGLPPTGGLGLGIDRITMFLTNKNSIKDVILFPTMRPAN
`Cc1ccc(-c2ccc(C3CNCCO3)nc2)cc1` (stereo unspecified): the Percent Effect came out at 5.24%.
Under `COc1ccc(OC)c(C2CC(=O)Nc3nc(N4CCOCC4)sc32)c1` (stereo unspecified) stands 84.5%; under `O=C1CC[C@]2(CC[C@@H](NCc3ccc4c(c3)OCO4)CC2)N1`, -2.96%; under `Cn1cc(C(C)(O)CNc2ccc(Cl)c(C#N)n2)cn1` (stereo unspecified), 18.4%.
As to `COc1ccccc1C1CC(=O)Nc2nc(N3CCCCC3)sc21` (stereo unspecified), the Percent Effect is 84.3%.
In the case of `c1cnc2c(-c3nccn3C[C@@H]3CCCN4CCCC[C@H]34)cccc2c1` it was 1.5%.
In the case of `CN(C)C(=O)[C@@H]1C[C@@H]2CCN(C3CCOCC3)C[C@H]2O1` it was 1.18%; in that of `CC(=O)N1CCO[C@@H]2CN(S(=O)(=O)C3CC3)CC[C@@H]2C1`, 2.76%; in that of `c1cnnc(N[C@@H]2CC[C@@H]3CN(Cc4c[nH]c5ccccc45)C[C@@H]32)c1`, 0.669%.
In the case of `CC(NC(=O)C1=NN(C)C(=O)CC1)c1ccc(Cl)cc1` (stereo unspecified) it was 6.56%; in that of `CS(=O)(=O)NC[C@@H]1OC[C@H]2CN(Cc3ccccc3)CC[C@H]21`, 3.37%.
With `CCCN1CCN(C(=O)c2cccc3cccnc23)[C@H]2CS(=O)(=O)C[C@H]21`, the Percent Effect worked out at -0.361%.
With `CSCC[C@H]1CN2CCC[C@H]2CN1Cc1coc2ccc(C)cc2c1=O`, the Percent Effect came to -1.05%.
In the case of `COc1cccc(CN2C[C@H]3CCNCC[C@H]3S2(=O)=O)c1` it was -2.39%; in that of `CCCN(C(=O)c1cccnc1)c1nc2c(s1)CCc1c-2cnn1C`, 44%.
Under `CCOCC1CN(Cc2ccc(F)cc2)Cc2nn(CC3CC3)cc21` (stereo unspecified) stands 3.6%; under `Cn1ncc2c1NC(=O)CC2c1ccccc1Br` (stereo unspecified), 1.2%; under `O=C([C@H]1COC[C@H]2CN(c3ccncn3)C[C@H]21)N1CCCC1`, -3.71%.
Under `CN1C[C@H]2CNC[C@@]2(C(=O)N2CCN(c3ncccc3C#N)CC2)C1` stands 4.21%.
In the case of `COc1cccc(C2CC(=O)Nc3nc(N4CCCCC4)sc32)c1OC` (stereo unspecified), the Percent Effect was determined as 84.4%.
Under `Cn1cc(NC(=O)N2CCC2c2ccccc2)ccc1=O` (stereo unspecified) stands 20.1%.
In the case of `Cc1cccc(C(=O)N2CC[C@H]3C[C@@H](C)O[C@@H]3C2)n1` it was 1.1%; in that of `CC(O)(CNc1ccc(Cl)c(C#N)n1)c1ccsc1` (stereo unspecified), 59%.
Under `c1coc(-c2nc3c(c(N4CCCN5CCC[C@H]5C4)n2)CCNCC3)c1` stands 0.644%; under `COCc1nc2cc(NCc3csc(C)n3)ccc2o1`, 10.7%; under `CN(Cc1ccsc1)C(=O)Nc1ccc(=O)n(C)c1`, 28.4%.
On to `O=C(c1ccc[nH]1)N1C[C@H](OCc2ccccn2)[C@H]2COC[C@H]21`, for which the Percent Effect amounted to -1.37%.
In the case of `CCCn1cc(NC(=O)c2cccnc2O)ccc1=O` it was 10.4%; in that of `Cn1cc(NC(=O)N2CCC(c3ccccc3)CC2)ccc1=O`, 45.4%; in that of `O=c1c(CN2CCOCC2)coc2ccc(Cl)cc12`, 28.3%.
In the case of `Cc1ncc2c(n1)CN(CC1CCCCO1)CC2` (stereo unspecified) it was 76.2%.
In the case of `CNc1nc2c(s1)C(c1c(F)cccc1Cl)CC(=O)N2` (stereo unspecified) it was 70%; in that of `Cc1ccc(S(=O)(=O)N2C[C@@H]3CCN[C@@H]3C2)cc1`, 2.57%; in that of `Cc1cc(=O)n(C)cc1NC(=O)Cc1ccc(C(F)(F)F)cc1`, 1.6%.
For the molecule `CC(C)(C)n1ncc2c1NC(=O)CC2c1c(F)cccc1F` (stereo unspecified), the Percent Effect was determined as 5.99%.
Under `CCN(Cc1cccc(F)c1)c1ccc2nnnn2n1` stands 50.8%.
In the case of `COCc1nc2cc(NCc3sc(C)nc3C)ccc2o1` it was 58.6%; in that of `O=C([C@H]1CCS(=O)(=O)[C@@H]2CN(Cc3ccc(F)cc3)C[C@H]12)N1CCCC1`, 7.12%; in that of `CC(C)CS(=O)(=O)N1C[C@H]2C[C@H](C(=O)Nc3cccnc3)[C@@H](C1)O2`, -0.957%.
Turning to `CCCn1cc(NC(=O)c2ccncc2)ccc1=O`, the Percent Effect was determined as 36.1%.
In the case of `Fc1cccc(CCN(c2ccc3nnnn3n2)C2CC2)c1` it was 5.52%; in that of `CCCN(C(=O)c1ccncc1)c1nc2c(s1)CCc1c-2cnn1C`, 16.2%.
Turning to `COCCN1C(=O)CO[C@H]2CN(Cc3ccccc3Cl)C[C@@H]21`, the Percent Effect came to 3.69%.
Consider `O=C1C[C@H]2[C@@H](CCN2C(=O)Cc2cccs2)N1Cc1ccncc1`, for which the Percent Effect is 3.5%.
On to `CCCOC(C)Cn1ccc2[nH]c(=O)c(C#N)cc2c1=O` (stereo unspecified), for which the Percent Effect was found to be 61.2%.
Under `Cc1cccc(CN2C[C@@H]3OCCN(S(=O)(=O)N(C)C)[C@@H]3C2)c1` stands 2.13%; under `CCC(Cn1ccc2[nH]c(=O)c(C#N)cc2c1=O)OC` (stereo unspecified), 34.1%.
Consider `Cn1nc2c(cc1=O)CN(Cc1nc(-c3ccco3)no1)CC2`, for which the Percent Effect is 5.02%.
Regarding `COc1cccc(C2CC(=O)Nc3nc(N4CCOCC4)sc32)c1OC` (stereo unspecified), the Percent Effect came to 77.8%.
In the case of `Cc1nnc(NC(=O)NCc2ccoc2)s1` it was 0.941%.
In the case of `O=c1[nH]c2c(c(=O)n1C1CCCCC1)CCC2NCc1ccccc1` (stereo unspecified) it was 11.2%; in that of `Cc1noc(C)c1CN1CC[C@H]2C[C@H](c3nccs3)O[C@@H]2C1`, -0.715%.
In the case of `COc1cccc(-c2n[nH]c3c2CN(C(=O)c2cc(C)n(C)n2)CC3)c1` it was -1.18%.
On to `O=C(c1c[nH]nn1)N1CCCC1C1CCCCC1` (stereo unspecified), for which the Percent Effect came out at 85.6%.
Take `COc1ccc(CNC(=O)Nc2ccc(CN3CCOC3=O)cc2)cc1`: the Percent Effect was 0.788%.
On to `Cn1cc(NC(=O)N2CCC(CN3CCCC3)CC2)ccc1=O`, for which the Percent Effect was found to be 0.985%.
In the case of `Cn1cc(NC(=O)NCc2ccoc2)ccc1=O` it was 58.5%; in that of `O=C(NCc1ccoc1)Nc1ccc(CN2CCOC2=O)cc1`, 2.38%.
Under `COc1ccc(C2CC(=O)Nc3nc(N4CCOCC4)sc32)c(OC)c1` (stereo unspecified) stands 86.4%; under `N#Cc1cc2c(=O)n(CC(O)Cc3ccccc3)ccc2[nH]c1=O` (stereo unspecified), 4.36%.
For the molecule `CCn1ncnc1C1CC(=O)NCc2nc(N3CCCC3)sc21` (stereo unspecified), the Percent Effect was 2.27%.
Under `CC(C)CN1Cc2nc(N3CCC(O)CC3)ncc2C1=O` stands 4.55%; under `COc1cccc(-c2n[nH]c3c2CN(C(=O)c2ccncc2)CC3)c1`, 0.631%; under `CC(O)(CNc1ccc(Cl)c(C#N)n1)c1ccccc1` (stereo unspecified), 8.49%.
Under `Cn1ccnc1NC[C@@H]1CCC[C@@H]2CN(CC3CC3)C[C@@H]21` stands 9.69%; under `COc1cccc(-c2ncc(CN3C[C@@H]4CC[C@H](C3)N(C)C4=O)s2)c1`, -4.12%; under `O=c1[nH]c2c(c(=O)n1C1CCCCC1)CCC2NCCc1ccccc1` (stereo unspecified), 55.6%.
In the case of `O=c1[nH]c2c(c(=O)n1C1CCCCC1)CCC2Nc1ccccc1` (stereo unspecified) it was 24.4%; in that of `CCCN(C(=O)COC)c1nc2c(s1)CCc1c-2cnn1C`, 74.8%.
`Cn1ncc2c1NC(=O)CC2c1ccc(Cl)cc1Cl` (stereo unspecified): the Percent Effect was 9.51%.
In the case of `c1ccc(CO[C@@H]2CN(Cc3ccoc3)[C@@H]3COC[C@@H]32)nc1`, the Percent Effect was determined as -0.514%.
In the case of `O=c1c(CN2CC3CCCN3C[C@@H]2CCO)coc2ccc(Cl)cc12` (stereo partly specified) it was 0.683%; in that of `COC(=O)c1ccc2ccn(CC3CCCO3)c(=O)c2c1` (stereo unspecified), 12.9%.
In the case of `COC(=O)c1ccc2ccn(CC3CCCCO3)c(=O)c2c1` (stereo unspecified), the Percent Effect turned out to be 78.6%.
Consider `CC(C)n1nc2c(cc1=O)CN(CC1CCCCO1)CC2` (stereo unspecified), for which the Percent Effect worked out at 11.8%.
On to `CC(C)c1ncc2c(n1)CN(CC1CCCCO1)CC2` (stereo unspecified), for which the Percent Effect is 2.58%.
Consider `O=C(N1CCCO1)[C@@]12CCO[C@@H]1CCN(Cc1cccnc1)C2`, for which the Percent Effect stood at 0.613%.
In the case of `O=C([C@@H]1CCO[C@@H]2CCN(Cc3ccc(F)cc3)C[C@H]21)N1CCCCO1` it was 4.98%; in that of `Cc1noc(C)c1CN1CCO[C@H]2CN(CC3CC3)C[C@H]21`, 2.54%.
Under `COCCN1C[C@H]2CN(Cc3cccc(OC)c3)CCN2C1=O` stands 8.64%.
Under `CCO[C@@H]1CN(S(=O)(=O)c2cn(C)cn2)[C@@H]2CCCO[C@@H]21` stands 3.16%; under `CNc1nc2c(s1)C(c1ccc(F)cc1Cl)CC(=O)N2` (stereo unspecified), 82%; under `CCCN1CCN(C(=O)c2cc3ccccc3cn2)[C@H]2CS(=O)(=O)C[C@H]21`, 4.93%.
As to `CNc1nc2c(s1)C(c1ccc(Cl)cc1Cl)CC(=O)N2` (stereo unspecified), the Percent Effect came out at 47.4%.
Take `Cn1nc2c(cc1=O)CN(Cc1nc(-c3cccnc3)no1)CC2`: the Percent Effect is -1.07%.
In the case of `CNc1nc2c(s1)C(c1ccccc1F)CC(=O)N2` (stereo unspecified) it was 79.2%.
Under `O=c1[nH]nc(-c2cccs2)c2sc(N3CCOCC3)nc12` stands 7.56%; under `Cc1noc([C@]23COC[C@H]2CN(C(C)C)C3)n1`, 2.71%.
Under `CCCn1cc(NC(=O)c2ccc(N(C)CC)cc2)ccc1=O` stands 6.21%; under `COC(=O)c1ccc(CNC(=O)Nc2ccc(=O)n(C)c2)cc1`, -0.542%.
Take `Cc1nccc([C@H]2C[C@@H]3CCN(S(C)(=O)=O)C[C@H]3O2)n1`: the Percent Effect is -0.787%.
In the case of `COCCN1CCC(CNC(=O)c2c[nH]c(=O)c(Cl)c2)CC1` it was 2.11%; in that of `CCc1ncc2c(n1)CN(CC1CCCCO1)CC2` (stereo unspecified), 17.1%.
In the case of `CCn1ncnc1C1CC(=O)NCc2nc(N3CCOCC3)sc21` (stereo unspecified) it was 0.366%.
In the case of `CCCn1cc(NC(=O)c2ccc(S(C)(=O)=O)cc2)ccc1=O`, the Percent Effect stood at 79.3%.
With `CNc1nc2c(s1)C(c1cccc(Cl)c1Cl)CC(=O)N2` (stereo unspecified), the Percent Effect was determined as 29.5%.
Under `CN1C[C@@H]2CC[C@H](CC1=O)N2C(=O)c1ccc(-c2ccccc2)[nH]c1=O` stands 16.3%.
In the case of `CCCn1nc2c(cc1=O)CN(CC1CCCCO1)CC2` (stereo unspecified) it was 8.29%; in that of `CO[C@H]1CN(CC2CCOCC2)[C@@H]2CCCO[C@H]12`, 3.3%.
For `O=C(c1ccncc1)N1C[C@@H]2CC[C@H](C1)N(C(=O)C1CCCC1)C2`, the Percent Effect amounted to -0.475%.
In the case of `CC(O)CCn1ccc2[nH]c(=O)c(C#N)cc2c1=O` (stereo unspecified) it was 58.6%; in that of `CCCN(C(=O)c1ccccn1)c1nc2c(s1)CCc1c-2cnn1C`, 50.4%; in that of `N#Cc1cccc(C(=O)Nc2ccc([C@@H](O)[C@H]3COCC(=O)N3)cc2)c1`, 5.33%.
Take `CN(C)C(=O)N1C[C@@H]2CC[C@H](C1)N(Cc1nnc(C3CC3)o1)C2`: the Percent Effect amounted to 1.65%.
In the case of `CO[C@H]1CCN(C2CCC2)[C@@H]2CN(Cc3ccncc3)C[C@H]12` it was 3%; in that of `CCC(=O)N1CCN(C(=O)c2ccc(COC)o2)[C@H]2CS(=O)(=O)C[C@H]21`, 1.62%; in that of `O=C(c1cnc2[nH]c(=O)[nH]c(=O)c2c1)N1CCCC1C1CCCCC1` (stereo unspecified), 2.68%.
In the case of `COCCN1C(=O)[C@H]2CC[C@@H]1CN(S(=O)(=O)c1ccc(OC)cc1)C2` it was 5.86%; in that of `COCCNC(=O)[C@H]1C[C@@H]2CCN(CCc3ccccc3)C[C@@H]2O1`, 1.68%; in that of `O=c1[nH]c2c(c(=O)n1C1CCCCC1)CCC2Nc1ccccc1Cl` (stereo unspecified), 61.5%.
In the case of `CNc1nc2c(s1)C(c1c(Cl)cccc1Cl)CC(=O)N2` (stereo unspecified) it was 35.2%.
On to `CO[C@@H]1CCN(S(=O)(=O)c2cccnc2)[C@@H]2CN(CC3CC3)C[C@@H]21`, for which the Percent Effect was determined as 4.3%.
Under `COCCN(C(=O)c1ccccn1)c1nc2c(s1)CCc1c-2cnn1C` stands 52.4%; under `O=c1[nH]c2c(c(=O)n1C1CCCCC1)CCC2Nc1ccccn1` (stereo unspecified), 28.1%; under `Cn1nc2c(cc1=O)CN(Cc1nc(C(C)(C)C)no1)CC2`, 70.1%.
In the case of `O=C(c1ccco1)N1CC[C@@H]2O[C@H](COCC3CCOCC3)CC[C@@H]21` it was 0.363%.

(Values after ChEMBL document CHEMBL3988442, “University of Dundee, Small-Polar-MMV Screening Library” (2021).)
